In the library only some 10% were active in any assay of this set; here they are far more common.
CtBP-E1A inh: blocks the CtBP interaction with E1A. AlphaScreen GST-E1A/His-CtBP binding, 1536-well; hits give low values. activity change, % (test concentration not listed). 0.49% of 340,000 active. AID 651724; in the data active = activity change below about -65%; inconclusive = mostly about -30% to -63%
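Protein mix (5X: 125 nM each GST-E1A, His-CtBP) was incubated with pinned compound 2 h at 37 deg C in dark, in 50 mM Tris pH 8.0 buffer with 300 mM NaCl. Glutathione donor and nickel acceptor beads followed; AlphaScreen signal read after 1 h.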
BAZ2B block: blocks human BAZ2B; AlphaScreen BAZ2B-H3K14Ac peptide displacement; 4.4% of 360,000 active; Q9UIF8; AID 504333; Potency, µM (doses to about 114 µM), hits mostly inhibitors; note: nearly all actives have a fitted effect of over 60% in size
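BAZ2B (50 nM) with biotin-H3(5-23)K14Ac peptide (50 nM) in PBS pH 7.4, 0.01% Tween-20, preformed 30 min, then compound 30 min at room temperature; top concentration 110uM. AlphaScreen streptavidin donor/nickel chelate acceptor beads (10 ug/mL final), 20 min dark, signal read.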
HP1b chromo inh: blocks HP1-beta chromodomain binding to methylated histone tails; P83916; AlphaScreen HP1-beta / biotin-H3K9me3 peptide binding; Potency, µM (titrated, usually from 114 µM), actives largely listed as inhibitors; 0.56% of 390,000 active; AID 540317; note: nearly all actives have a fitted effect of over 70% in size
Target sequence (P83916 whole entry, looked up): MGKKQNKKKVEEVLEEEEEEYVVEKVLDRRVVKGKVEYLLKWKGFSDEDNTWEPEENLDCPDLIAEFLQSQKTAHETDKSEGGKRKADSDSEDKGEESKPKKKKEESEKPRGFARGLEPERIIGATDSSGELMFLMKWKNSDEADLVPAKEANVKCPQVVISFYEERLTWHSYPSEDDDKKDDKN
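HP1-beta protein (50 nM final) preincubated 30 min at room temperature with biotinylated H3(1-18)K9me3 peptide (50 nM) in PBS pH 7.4, 0.01% Tween-20, then compound added for 30 min. AlphaScreen streptavidin donor/nickel chelate acceptor beads (10 ug/mL final), 30 min dark, luminescence read.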
JMJD2A Tudor: blocks the human JMJD2A Tudor domain; Potency, µM (titrated, usually from 114 µM), usual class: inhibitors; O75164; AID 504339; 4.4% of 390,000 active; AlphaScreen JMJD2A-Tudor / H3K4me3 peptide binding; note: nearly all actives have a fitted effect of over 50% in size
G9a block: G9a (human) methyltransferase inhibition. Q96KQ7. G9a H3K9 monomethylation, AlphaScreen, 2 h. Potency, µM (top dose mostly 102 µM), most hits filed as inhibitors. 8.8% of 350,000 active; note: nearly all actives have a fitted effect of over 75% in size
Target sequence (Q96KQ7 913-1193 limits assumed): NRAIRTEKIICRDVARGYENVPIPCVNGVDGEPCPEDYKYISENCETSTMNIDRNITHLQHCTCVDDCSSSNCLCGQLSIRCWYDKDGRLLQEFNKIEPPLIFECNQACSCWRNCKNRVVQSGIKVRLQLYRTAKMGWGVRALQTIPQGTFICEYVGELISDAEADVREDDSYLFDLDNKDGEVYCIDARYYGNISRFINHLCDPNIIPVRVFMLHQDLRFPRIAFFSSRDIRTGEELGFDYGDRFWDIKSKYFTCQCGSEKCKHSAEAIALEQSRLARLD
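Signal arises when biotinylated H3K9 peptide, once monomethylated, bridges streptavidin donor and antibody-captured acceptor beads. Enzyme at 20 nM was preincubated 15 min with test compounds; peptide 500 nM and SAM 20 uM then reacted for 2 h.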
Six1-Eya2 blk: blocks human Six1 binding to Eya2; AlphaScreen GST-Six1/His-Eya2 binding, biochemical; hits give low values; activity change, % (concentration not given with the values); 0.56% of 360,000 active; in the data active = activity change below about -65%; inconclusive = mostly about -30% to -63%
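AlphaScreen luminescence read after one hour at 37 °C in darkness. Pin-transferred compounds met GST-Six1 and His-Eya2 protein (5X stock 250 nM/500 nM) plus glutathione donor and Ni-chelate acceptor beads (5X, 50 ug/mL).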
Large screens that a line does not name were inactive. Unless noted, calls come from the whole dose curve; as a rule, active = well fitted inhibition curve with a large enough effect; inconclusive = small, poorly fitted or top-dose-only effect; inactive = no such curve, though single readings can be large or run the other way.

C/C(=C\C(=O)c1ccc(Cl)s1)N(C)C	none
O=C(C1CC1)N1CCN(c2ccc([N+](=O)[O-])cc2-n2cccc2)CC1	BAZ2B block 44.7µM, JMJD2A Tudor inconclusive (no result: G9a block)
CCOc1ccc(-c2nc(CSCC(=O)N3CCN(c4cccc(C(F)(F)F)c4)CC3)c(C)o2)cc1	JMJD2A Tudor inconclusive (no result: CtBP-E1A inh, Six1-Eya2 blk)
NC(=O)c1ccc(NC(=O)CCc2nc3ccccc3s2)cc1	BAZ2B block inconclusive, G9a block 35µM
O=C(CSc1nnc(C2CC2)n1CC1CCCO1)Nc1ccccc1Cl (stereo not given)	none
Cc1[nH]n(-c2ccccc2)c(=O)c1/C=N/Nc1nncc(-c2ccccc2)n1	CtBP-E1A inh -91, BAZ2B block 4.5µM, JMJD2A Tudor 3.5µM, G9a block 20µM, Six1-Eya2 blk -91
[O-][n+]1cccc2cccc(O)c21	CtBP-E1A inh inconclusive (no result: BAZ2B block, G9a block)
CCN(CC)C(=O)c1csc(Nc2cccc3ccccc23)n1	BAZ2B block inconclusive, G9a block 39.8µM
CCOc1cc(CNc2ccc(S(N)(=O)=O)cc2)cc(Cl)c1OC	none
Cc1ccc(SCC(=O)Nc2nnc(C(C)(C)C)s2)cc1	none
Cc1nn(CC(=O)NCCc2ccccc2Cl)c(=O)c2nn(-c3ccccc3)c(C)c12	none (no result: CtBP-E1A inh, Six1-Eya2 blk)
Cc1cccc(-n2c(C)cc(C(=S)N3CCOCC3)c2C)c1C	HP1b chromo inh inconclusive, JMJD2A Tudor inconclusive, G9a block inconclusive
Cc1nnc(N2C(=O)C(O)=C(C(=O)c3ccco3)C2c2ccc(C(C)(C)C)cc2)s1 (stereo not given)	G9a block inconclusive
Cc1cccc(-c2nc(CN3CCN(C(=O)C4CCCO4)CC3)cs2)c1 (stereo not given)	G9a block 71µM
Cc1ccc(NC(=O)Cn2ncc(Cl)c(Cl)c2=O)cc1S(=O)(=O)N1CCCCC1	G9a block inconclusive
COC(=O)COc1ccc(/C=N/NC(=O)c2ccc(N(Cc3ccccc3)S(C)(=O)=O)cc2)cc1	CtBP-E1A inh -79, Six1-Eya2 blk -75
c1ccc2c(c1)NCC1CCCN21 (stereo not given)	BAZ2B block 45µM, HP1b chromo inh inconclusive, JMJD2A Tudor 50µM, G9a block 2.2µM
CC(C)(C)NC(=O)CCSc1nnc(-c2ccco2)o1	none
CCOc1ccc(C(=O)Nc2cccc(-c3ccc(N4CCOCC4)nn3)c2)cc1OCC	G9a block 45µM
NC(=O)c1ccsc1NC(=O)c1ccc(N2CCCC2=O)cc1	G9a block 45µM (no result: CtBP-E1A inh)
O=S(=O)(Nc1ccc2c(c1)OCO2)c1ccccc1	G9a block 14µM
CCCS(=O)(=O)N1CCN(Cc2ccco2)CC1	BAZ2B block 50.1µM, HP1b chromo inh inconclusive, JMJD2A Tudor inconclusive, G9a block 14.1µM
Cc1ccc(-c2nnc(Nc3ccccc3)c3ccccc23)cc1S(=O)(=O)N1CCN(C)CC1	G9a block inconclusive (no result: CtBP-E1A inh, Six1-Eya2 blk)
Cc1cc(=S)cc(C)n1CCCn1ccnc1	G9a block 25.1µM (no result: BAZ2B block)
O=C(CSc1ccc(-c2ccco2)nn1)N1CCCCC1	BAZ2B block inconclusive, G9a block 22µM
Cc1ccc2nc(-c3cccc(-c4nc5ccc(C)cc5o4)n3)oc2c1	HP1b chromo inh inconclusive, JMJD2A Tudor 17.8µM (no result: CtBP-E1A inh, BAZ2B block, G9a block, Six1-Eya2 blk)
CC(=O)NC1=C(Nc2ccc(N(C)C)cc2)C(=O)c2ccccc2C1=O	BAZ2B block 40µM, HP1b chromo inh inconclusive, JMJD2A Tudor inconclusive, G9a block 32µM
COc1ccc(-c2noc(N3CCC(C(=O)Nc4cc(OC)c(OC)c(OC)c4)CC3)n2)cc1	none
C=CCN(CC=C)C(=S)Nc1ccc2nsnc2c1	G9a block 18µM (no result: CtBP-E1A inh)
CCCCN(C(=O)CSc1nnnn1C)c1c(N)n(Cc2ccccc2)c(=O)[nH]c1=O	none
O=C(O)c1ccccc1-c1ccc(/C=C/c2cc(C(F)(F)F)[nH]c(=O)n2)o1	BAZ2B block inconclusive, G9a block 40µM
COc1ccc(C(=O)/C=C/Nc2cccc(O)c2)cc1	G9a block 40µM
COc1ccc(CCN(C)C(=O)C2CC(=O)N(Cc3ccc(C)cc3)C2)cc1OC (stereo not given)	none
Cc1ccc(-c2nc3cnccn3c2Nc2c(C)cccc2C)o1	HP1b chromo inh inconclusive, JMJD2A Tudor inconclusive, G9a block 45µM
Cc1nccn1CC(O)COc1ccccc1 (stereo not given)	none
Cc1ccc(OC2=NS(=O)(=O)c3ccccc32)cc1	BAZ2B block inconclusive, JMJD2A Tudor inconclusive, G9a block inconclusive
CSCC[C@H](NC(=O)C1CCN(C(=O)[C@@H](N)Cc2ccccc2)CC1)C(=O)O	G9a block inconclusive
CC1CCN(CCCOc2ccc(Br)cc2Cl)CC1	BAZ2B block 56.2µM, HP1b chromo inh inconclusive, JMJD2A Tudor 3.98µM, G9a block 15.8µM
CC(C)c1ccc(Nc2nc(Cl)nc(Cl)n2)cc1	BAZ2B block inconclusive, JMJD2A Tudor 89µM, G9a block 40µM (no result: CtBP-E1A inh)
Cc1nc(NC(=O)c2ccccc2)sc1-c1csc(Nc2cccc(Cl)c2)n1	BAZ2B block inconclusive, G9a block 50.1µM (no result: CtBP-E1A inh, HP1b chromo inh, JMJD2A Tudor, Six1-Eya2 blk)
Cc1cc(C)c(Cn2c3ccccc3c3cnn(CC(=O)N4CCCCCC4)c(=O)c32)c(C)c1	none (no result: CtBP-E1A inh, Six1-Eya2 blk)
Fc1ccc(Nc2c(-c3ccccn3)nc3ccc(Cl)cn23)cc1	BAZ2B block inconclusive, JMJD2A Tudor inconclusive (no result: CtBP-E1A inh, Six1-Eya2 blk)
O=C(NCC(O)CO)c1csc(Nc2cccc3ccccc23)n1 (stereo not given)	BAZ2B block inconclusive, G9a block 39.8µM
Cc1cccc(-c2nc(CS(=O)CC(=O)N3CCc4ccccc4C3)c(C)o2)c1 (stereo not given)	G9a block 32µM
O=C(CSc1nnc(-c2ccccc2O)o1)N1CCOCC1	BAZ2B block 79µM, JMJD2A Tudor 56µM
Cc1ccc2nc(SCC(=O)Nc3ccc4[nH]c(=O)[nH]c4c3)[nH]c2c1	G9a block 7.9µM
Cc1cc2n(n1)C(c1ccccc1)Nc1ccccc1-2 (stereo not given)	none
Cc1cc(C)n2c(=S)[nH]nc2n1	BAZ2B block 39.8µM, HP1b chromo inh 8.91µM, JMJD2A Tudor inconclusive, G9a block 1.12µM
O=S1(=O)CCN(CCCc2ccccc2)CC1	none (no result: BAZ2B block, HP1b chromo inh, JMJD2A Tudor, G9a block)
CCOc1ccc(OC(=O)c2cn(-c3ccc(C)cc3)c(=O)c3ccccc23)cc1	JMJD2A Tudor 50µM (no result: CtBP-E1A inh, Six1-Eya2 blk)
CC(C)(C)N/N=C/c1c(O)n(-c2ccc(Cl)cn2)c(=O)c2ccccc12	G9a block 3.2µM
O=C(NCCS(=O)(=O)N1CCN(c2ccccc2F)CC1)C1CC(=O)N(c2ccccc2)C1 (stereo not given)	none (no result: CtBP-E1A inh)
COc1ccc(/C=C/C(=O)Nc2ccccc2Cl)cc1S(=O)(=O)N1CCOCC1	none
O=C(Cc1ccc(Cl)cc1)Nc1ncc([N+](=O)[O-])s1	G9a block 35.5µM
